Experimental data as given in the supplement of paper PMC10849652.
The full data set covers some 7,900 targets. This sample favours those with a hit. About 0.6% of all pairs of compound and target were hits. Values without a mark were called inactive.

compound: C[C@@H](Oc1cc(-c2cnn(C3CCNCC3)c2)cnc1N)c1c(Cl)ccc(F)c1Cl [crizotinib]; experiment: log2 fold change, soluble protein after heating vs DMSO (PISA); higher = thermal stabilisation; K562 cells, 10 uM, 30 min; active = over 0.2 and 3.5 SD of the protein, either way, in both replicates (recomputed)
Summary of the method: (§1)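 Soluble protein was quantified by TMTpro 16plex LC-MS/MS after channel sums were equalised. It was obtained as the supernatant after 21,000xg for 90 min from pooled aliquots of K562 cells (2×10^6 cells/mL, 10 μM compound, 30 min) heated for 3 min across 48°C-58°C and extracted in PBS with 0.5% NP-40 at 4°C. Thermal stability values are relative to control samples and come from duplicates. They are given as log2 fold changes.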

Chain of UniProt Q8N128 (Q8N128 whole entry, looked up): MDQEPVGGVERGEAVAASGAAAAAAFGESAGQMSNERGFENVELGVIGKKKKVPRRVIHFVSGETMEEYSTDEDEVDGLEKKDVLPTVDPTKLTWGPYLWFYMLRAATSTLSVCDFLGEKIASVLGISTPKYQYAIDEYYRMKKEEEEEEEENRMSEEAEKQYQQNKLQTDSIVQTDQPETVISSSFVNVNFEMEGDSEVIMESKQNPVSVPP
Chain of UniProt Q9BQI3 (Q9BQI3 whole entry, looked up): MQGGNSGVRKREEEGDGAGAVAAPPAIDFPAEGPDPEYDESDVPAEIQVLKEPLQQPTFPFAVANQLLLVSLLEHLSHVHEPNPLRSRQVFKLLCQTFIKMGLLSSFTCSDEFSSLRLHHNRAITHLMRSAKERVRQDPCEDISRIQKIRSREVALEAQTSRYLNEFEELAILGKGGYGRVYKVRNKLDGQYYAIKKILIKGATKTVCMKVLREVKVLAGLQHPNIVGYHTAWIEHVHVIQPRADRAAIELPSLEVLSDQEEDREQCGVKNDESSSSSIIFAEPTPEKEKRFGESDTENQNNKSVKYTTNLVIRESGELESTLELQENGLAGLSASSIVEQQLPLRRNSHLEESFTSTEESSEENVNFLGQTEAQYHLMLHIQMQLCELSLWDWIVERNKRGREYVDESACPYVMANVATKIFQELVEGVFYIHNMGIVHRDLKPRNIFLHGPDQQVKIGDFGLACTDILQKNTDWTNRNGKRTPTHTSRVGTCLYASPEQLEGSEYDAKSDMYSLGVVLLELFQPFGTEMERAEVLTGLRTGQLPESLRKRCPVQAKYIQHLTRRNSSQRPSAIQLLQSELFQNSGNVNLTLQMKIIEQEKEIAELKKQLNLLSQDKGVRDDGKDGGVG
Chain of UniProt P35222 (P35222 whole entry, looked up): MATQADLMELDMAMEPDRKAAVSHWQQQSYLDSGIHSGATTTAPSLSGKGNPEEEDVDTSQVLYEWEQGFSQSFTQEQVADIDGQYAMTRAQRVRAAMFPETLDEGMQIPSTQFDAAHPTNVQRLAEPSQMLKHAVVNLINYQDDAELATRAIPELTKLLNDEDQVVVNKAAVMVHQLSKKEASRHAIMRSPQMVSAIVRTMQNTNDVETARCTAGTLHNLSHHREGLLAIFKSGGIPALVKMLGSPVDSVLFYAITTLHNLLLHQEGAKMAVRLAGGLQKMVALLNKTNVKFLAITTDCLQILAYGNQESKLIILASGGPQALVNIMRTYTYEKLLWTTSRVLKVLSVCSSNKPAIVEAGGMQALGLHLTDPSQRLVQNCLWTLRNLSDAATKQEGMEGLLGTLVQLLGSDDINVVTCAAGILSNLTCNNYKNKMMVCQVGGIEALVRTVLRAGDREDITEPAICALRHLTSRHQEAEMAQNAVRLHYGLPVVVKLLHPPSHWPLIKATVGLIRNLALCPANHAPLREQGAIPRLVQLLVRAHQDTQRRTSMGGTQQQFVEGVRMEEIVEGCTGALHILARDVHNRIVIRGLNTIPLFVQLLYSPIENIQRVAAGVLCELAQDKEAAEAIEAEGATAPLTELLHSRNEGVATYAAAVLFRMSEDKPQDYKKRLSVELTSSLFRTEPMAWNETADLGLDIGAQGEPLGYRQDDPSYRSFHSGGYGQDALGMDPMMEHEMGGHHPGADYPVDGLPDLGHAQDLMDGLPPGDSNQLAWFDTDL
Chain of UniProt Q9C073 (Q9C073 whole entry, looked up): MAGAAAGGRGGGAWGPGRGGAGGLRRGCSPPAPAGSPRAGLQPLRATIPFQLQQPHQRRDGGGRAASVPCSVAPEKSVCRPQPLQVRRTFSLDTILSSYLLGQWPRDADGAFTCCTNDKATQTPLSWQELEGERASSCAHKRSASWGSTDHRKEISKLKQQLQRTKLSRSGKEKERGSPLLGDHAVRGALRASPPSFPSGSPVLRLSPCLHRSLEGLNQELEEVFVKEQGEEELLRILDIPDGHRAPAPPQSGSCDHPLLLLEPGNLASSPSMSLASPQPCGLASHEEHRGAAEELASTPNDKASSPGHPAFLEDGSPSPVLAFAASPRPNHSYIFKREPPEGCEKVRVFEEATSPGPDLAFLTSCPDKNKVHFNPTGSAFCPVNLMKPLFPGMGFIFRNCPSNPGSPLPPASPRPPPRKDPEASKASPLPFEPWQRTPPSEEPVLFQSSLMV
Chain of UniProt Q96GQ7 (Q96GQ7 whole entry, looked up): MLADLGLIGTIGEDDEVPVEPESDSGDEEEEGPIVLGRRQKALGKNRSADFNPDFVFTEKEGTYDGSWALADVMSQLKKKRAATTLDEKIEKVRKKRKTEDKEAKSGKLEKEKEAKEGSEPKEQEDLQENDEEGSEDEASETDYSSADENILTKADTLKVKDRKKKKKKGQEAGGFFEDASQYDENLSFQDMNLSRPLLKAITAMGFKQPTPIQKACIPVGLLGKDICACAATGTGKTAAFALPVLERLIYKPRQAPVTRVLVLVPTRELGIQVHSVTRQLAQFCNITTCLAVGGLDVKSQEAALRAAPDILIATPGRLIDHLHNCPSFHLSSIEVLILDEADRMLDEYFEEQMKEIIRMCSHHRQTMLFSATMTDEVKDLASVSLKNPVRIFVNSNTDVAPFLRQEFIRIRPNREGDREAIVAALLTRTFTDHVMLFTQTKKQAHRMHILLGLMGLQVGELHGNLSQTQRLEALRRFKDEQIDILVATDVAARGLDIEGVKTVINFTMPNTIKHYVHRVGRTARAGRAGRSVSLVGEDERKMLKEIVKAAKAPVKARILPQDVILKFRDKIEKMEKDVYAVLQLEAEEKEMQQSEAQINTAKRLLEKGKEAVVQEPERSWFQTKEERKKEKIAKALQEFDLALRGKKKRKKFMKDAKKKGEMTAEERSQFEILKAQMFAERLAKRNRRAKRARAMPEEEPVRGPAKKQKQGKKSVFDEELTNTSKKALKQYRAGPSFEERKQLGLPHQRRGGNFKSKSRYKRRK
Chain of UniProt P50570 (P50570 whole entry, looked up): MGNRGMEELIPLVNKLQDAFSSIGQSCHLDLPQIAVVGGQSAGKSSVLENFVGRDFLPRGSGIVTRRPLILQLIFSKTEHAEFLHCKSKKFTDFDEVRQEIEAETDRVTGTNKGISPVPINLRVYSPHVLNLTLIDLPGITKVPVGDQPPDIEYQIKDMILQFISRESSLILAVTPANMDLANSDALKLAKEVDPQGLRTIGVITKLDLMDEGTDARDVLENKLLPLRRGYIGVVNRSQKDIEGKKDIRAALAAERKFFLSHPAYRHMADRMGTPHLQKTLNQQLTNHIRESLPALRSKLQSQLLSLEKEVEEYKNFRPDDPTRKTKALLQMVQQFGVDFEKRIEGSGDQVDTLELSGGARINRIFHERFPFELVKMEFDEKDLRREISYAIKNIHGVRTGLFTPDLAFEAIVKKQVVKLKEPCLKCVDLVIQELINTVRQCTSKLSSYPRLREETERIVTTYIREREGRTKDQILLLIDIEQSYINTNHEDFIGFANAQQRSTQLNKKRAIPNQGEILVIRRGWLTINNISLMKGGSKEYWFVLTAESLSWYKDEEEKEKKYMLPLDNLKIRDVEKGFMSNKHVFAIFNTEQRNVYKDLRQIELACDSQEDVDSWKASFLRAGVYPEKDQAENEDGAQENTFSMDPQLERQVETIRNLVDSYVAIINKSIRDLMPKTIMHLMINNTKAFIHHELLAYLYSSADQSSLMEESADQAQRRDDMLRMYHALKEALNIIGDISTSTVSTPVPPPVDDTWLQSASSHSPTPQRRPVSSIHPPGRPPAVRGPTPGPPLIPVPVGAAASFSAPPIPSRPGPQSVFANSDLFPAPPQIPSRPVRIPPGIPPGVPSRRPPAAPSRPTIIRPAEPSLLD
Chain of UniProt Q96G46 (Q96G46 whole entry, looked up): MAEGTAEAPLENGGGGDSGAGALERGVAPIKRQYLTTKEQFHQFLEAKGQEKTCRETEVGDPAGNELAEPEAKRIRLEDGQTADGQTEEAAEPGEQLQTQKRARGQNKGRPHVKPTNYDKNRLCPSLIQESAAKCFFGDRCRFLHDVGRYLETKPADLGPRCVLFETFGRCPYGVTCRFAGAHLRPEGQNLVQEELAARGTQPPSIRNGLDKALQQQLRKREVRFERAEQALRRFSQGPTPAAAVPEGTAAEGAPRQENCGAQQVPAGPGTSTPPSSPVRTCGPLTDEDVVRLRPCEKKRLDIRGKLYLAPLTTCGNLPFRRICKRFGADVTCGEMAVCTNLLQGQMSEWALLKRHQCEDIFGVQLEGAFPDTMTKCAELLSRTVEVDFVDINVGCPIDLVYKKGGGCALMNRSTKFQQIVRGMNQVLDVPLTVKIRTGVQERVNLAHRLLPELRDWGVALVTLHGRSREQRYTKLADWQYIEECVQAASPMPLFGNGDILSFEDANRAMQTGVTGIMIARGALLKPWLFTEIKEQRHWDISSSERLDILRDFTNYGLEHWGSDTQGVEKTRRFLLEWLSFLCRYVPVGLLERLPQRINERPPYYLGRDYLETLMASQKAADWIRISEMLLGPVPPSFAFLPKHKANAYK
Chain of UniProt Q6P3W2 (Q6P3W2 whole entry, looked up): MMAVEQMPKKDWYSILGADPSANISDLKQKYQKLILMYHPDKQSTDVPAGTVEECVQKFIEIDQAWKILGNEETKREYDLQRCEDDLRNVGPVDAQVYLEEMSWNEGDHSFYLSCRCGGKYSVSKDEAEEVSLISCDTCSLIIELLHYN
Chain of UniProt Q9H777 (Q9H777 whole entry, looked up): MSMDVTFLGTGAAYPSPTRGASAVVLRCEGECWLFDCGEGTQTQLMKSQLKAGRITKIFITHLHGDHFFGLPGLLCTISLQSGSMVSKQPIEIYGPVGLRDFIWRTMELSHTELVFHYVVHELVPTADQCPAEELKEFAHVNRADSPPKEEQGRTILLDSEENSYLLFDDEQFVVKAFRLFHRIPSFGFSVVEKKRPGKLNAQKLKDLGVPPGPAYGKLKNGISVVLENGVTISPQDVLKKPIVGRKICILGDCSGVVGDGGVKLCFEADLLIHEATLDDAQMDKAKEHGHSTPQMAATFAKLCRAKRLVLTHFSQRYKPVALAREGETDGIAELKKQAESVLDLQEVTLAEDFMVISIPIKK

Target	log2 fold change
DYNC1I2 isoform 2 (UniProt Q13409)	-0.05
EZH2 isoform 2 (UniProt Q15910)	-0.196
EHBP1L1 (UniProt Q8N3D4)	-0.01
DDX5 (UniProt P17844)	-0.16
FAM177A1 isoform 2 (UniProt Q8N128)	-0.109
EXOC4 (UniProt Q96A65)	-0.275
E2F4 (UniProt Q16254)	-0.029
DNAH10 (UniProt Q8IVF4)	0.135
DSN1 (UniProt Q9H410)	-0.016
DNM2 isoform 4 (UniProt P50570)	-0.087
CWF19L2 (UniProt Q2TBE0)	-0.034
DDOST (UniProt P39656)	-0.051
CTSS (UniProt P25774)	0.063
DUS3L (UniProt Q96G46)	0.112
EFL1 (UniProt Q7Z2Z2)	-0.055
EEF1A1 (UniProt P68104)	0.001
FAM207A (UniProt Q9NSI2)	0.075
DPP8 (UniProt Q6V1X1)	-0.003
DDX27 (UniProt Q96GQ7)	-0.037
DBT (UniProt P11182)	-0.01

Target	log2 fold change
FAM241A (UniProt Q8N8J7)	0.117
CYB561A3 isoform 2 (UniProt Q8NBI2)	-0.05
FAM193B (UniProt Q96PV7)	-0.081
FAM117A (UniProt Q9C073)	-0.166
EHD2 (UniProt Q9NZN4)	-0.068
DAXX (UniProt Q9UER7)	0.098
DHRS13 (UniProt Q6UX07)	0.127
CTNNB1 (UniProt P35222)	0.024
DOCK8 (UniProt Q8NF50)	-0.011
EIF4G3 isoform 3 (UniProt O43432)	-0.106
DCP2 (UniProt Q8IU60)	0.779 (active)
EIF2AK1 (UniProt Q9BQI3)	0.015
FAF2 (UniProt Q96CS3)	-0.056
ELF1 (UniProt P32519)	-0.06
DNAJC24 (UniProt Q6P3W2)	0.055
EXOSC10 (UniProt Q01780)	0.043
DNAH5 (UniProt Q8TE73)	0.145
FAM118B (UniProt Q9BPY3)	-0.169
ELAC1 (UniProt Q9H777)	0.011
EIF4E2 (UniProt O60573)	-0.018

compound: C[C@@H]1COCCN1C2=NC(=NC(=C2)C3(CC3)S(=O)(=O)C)C4=C5C=CNC5=CC=C4; experiment: as above
Summary of the method: as §1

Target	log2 fold change
DYNC1I2 isoform 2 (UniProt Q13409)	-0.02
EZH2 isoform 2 (UniProt Q15910)	-0.039
EHBP1L1 (UniProt Q8N3D4)	-0.005
DDX5 (UniProt P17844)	0.135
FAM177A1 isoform 2 (UniProt Q8N128)	0.059
EXOC4 (UniProt Q96A65)	-0.099
E2F4 (UniProt Q16254)	0.024
DNAH10 (UniProt Q8IVF4)	-0.003
DSN1 (UniProt Q9H410)	0.086
DNM2 isoform 4 (UniProt P50570)	-0.039
DDOST (UniProt P39656)	-0.065
DUS3L (UniProt Q96G46)	0.019
EFL1 (UniProt Q7Z2Z2)	0.074
EEF1A1 (UniProt P68104)	-0.022
FAM207A (UniProt Q9NSI2)	0.08
DPP8 (UniProt Q6V1X1)	0.011
DDX27 (UniProt Q96GQ7)	-0.064

Target	log2 fold change
DBT (UniProt P11182)	-0.014
FAM193B (UniProt Q96PV7)	-0.097
FAM117A (UniProt Q9C073)	-0.013
EHD2 (UniProt Q9NZN4)	0.077
CTNNB1 (UniProt P35222)	-0.087
DOCK8 (UniProt Q8NF50)	-0.075
DCP2 (UniProt Q8IU60)	0.119
EIF2AK1 (UniProt Q9BQI3)	0.015
FAF2 (UniProt Q96CS3)	0.042
ELF1 (UniProt P32519)	-0.006
DNAJC24 (UniProt Q6P3W2)	-0.031
EXOSC10 (UniProt Q01780)	0.063
DNAH5 (UniProt Q8TE73)	-0.007
FAM118B (UniProt Q9BPY3)	-0.007
ELAC1 (UniProt Q9H777)	-0.13
EIF4E2 (UniProt O60573)	-0.027
